Results as given in PubChem BioAssay AID1159580 (chemical genetic matrix, 2015).
The campaign covered roughly 5,500 compounds. About 2,000 (36%) were called active. About 18% were inconclusive and are not listed. No stated cut-off is given here; in the data, active means normalized growth mostly below about 0.91 (no sharp cut-off); inconclusive means no clear call, values can overlap the other calls; inactive means mostly above about 0.92. The list shows a part of the results.

Assay: chemical genetic growth profiling, strain panel (AID 1159580);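 further: tested at 20 µM; growth read once vehicle control cultures reached saturation at 30 °C; 1 = growth at the plate median or of vehicle wells; lower values mean less growth of the strain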
Details: growth OD

Measured: normalized growth

CC(=O)N[C@@H](CC(=O)O)C(=O)O
inactive: S. cerevisiae deletion strains, locus YJR043C, strain POL32, active compounds read low 1.01 | S. cerevisiae deletion strains, locus YJR075W, strain HOC1, active compounds read low 1.01 | S. cerevisiae deletion strains, locus YKL009W, strain mrt4, active compounds read low 1.03 | S. cerevisiae deletion strains, locus YKL068W, active compounds read low 1.01 | S. cerevisiae deletion strains, locus YKL085W, strain MDH1 (second series), active compounds read low 1.01 | S. cerevisiae deletion strains, locus YKL085W, strain MDH1, active compounds read low 1.01 | S. cerevisiae deletion strains, locus YKL160W, strain elf1, active compounds read low 0.998 | S. cerevisiae deletion strains, locus YKL190W, strain CNB1, active compounds read low 1.01 | S. cerevisiae deletion strains, locus YKR001C, strain vps1, active compounds read low 1.01 | S. cerevisiae deletion strains, locus YKR026C, strain gcn3, active compounds read low 1.01 | S. cerevisiae deletion strains, locus YKR091W, strain srl3, active compounds read low 1 | S. cerevisiae deletion strains, locus YLL001W, strain dnm1, active compounds read low 1.01 | S. cerevisiae deletion strains, locus YLL026W, active compounds read low 1.01 | S. cerevisiae deletion strains, locus YLL041C, strain sdh2, active compounds read low 1.01 | S. cerevisiae deletion strains, locus YLR027C, strain aat2, active compounds read low 1.02 | S. cerevisiae deletion strains, locus YLR039C, strain RIC1, active compounds read low 0.984 | S. cerevisiae deletion strains, locus YLR058C, strain SHM2, active compounds read low 1.01 | S. cerevisiae deletion strains, locus YLR102C, strain apc9, active compounds read low 1.01 | S. cerevisiae deletion strains, locus YLR221C, strain rsa3, active compounds read low 0.974 | S. cerevisiae deletion strains, locus YLR258W, strain gsy2, active compounds read low 0.997 | S. cerevisiae deletion strains, locus YLR262C, strain YPT6 (second series), active compounds read low 1 | S. cerevisiae deletion strains, locus YLR262C, strain YPT6, active compounds read low 1.01 | S. cerevisiae deletion strains, locus YLR268W, strain sec22, active compounds read low 1.02 | S. cerevisiae deletion strains, locus YLR320W, strain mms22, active compounds read low 0.992 | S. cerevisiae deletion strains, locus YLR330W, strain CHS5, active compounds read low 1.01 | S. cerevisiae deletion strains, locus YLR342W, strain FKS1 (second series), active compounds read low 1.01 | S. cerevisiae deletion strains, locus YLR342W, strain FKS1, active compounds read low 1.01 | S. cerevisiae deletion strains, locus YLR357W, strain rsc2, active compounds read low 1.01 | S. cerevisiae deletion strains, locus YLR370C, strain arc18, active compounds read low 1.01 | S. cerevisiae deletion strains, locus YLR371W, strain rom2, active compounds read low 1.02 | S. cerevisiae deletion strains, locus YLR384C, strain iki3, active compounds read low 0.982 | S. cerevisiae deletion strains, locus YLR418C, strain cdc73, active compounds read low 1.02 | S. cerevisiae deletion strains, locus YML016C, strain PPZ1, active compounds read low 1.01 | S. cerevisiae deletion strains, locus YML032C, strain rad52, active compounds read low 1.01 | S. cerevisiae deletion strains, locus YML120C, strain ndi1, active compounds read low 1.01 | S. cerevisiae deletion strains, locus YML124C, strain tub3, active compounds read low 1.02 | S. cerevisiae deletion strains, locus YMR058W, strain fet3, active compounds read low 1.02 | S. cerevisiae deletion strains, locus YMR078C, strain ctf18, active compounds read low 1 | S. cerevisiae deletion strains, locus YMR125W, strain sto1, active compounds read low 1.01 | S. cerevisiae deletion strains, locus YMR129W, active compounds read low 1 | S. cerevisiae deletion strains, locus YMR205C, strain PFK2, active compounds read low 0.993 | S. cerevisiae deletion strains, locus YMR223W, strain ubp8, active compounds read low 1.01 | S. cerevisiae deletion strains, locus YMR231W, strain pep5, active compounds read low 1 | S. cerevisiae deletion strains, locus YMR263W, strain SAP30, active compounds read low 1.01 | S. cerevisiae deletion strains, locus YMR307W, strain GAS1, active compounds read low 1.03 | S. cerevisiae deletion strains, locus YNL067W, strain RPL9B, active compounds read low 1.02 | S. cerevisiae deletion strains, locus YNL071W, strain lat1, active compounds read low 1.01 | S. cerevisiae deletion strains, locus YNL128W, strain TEP1, active compounds read low 1.02 | S. cerevisiae deletion strains, locus YNL153C, strain GIM3, active compounds read low 1 | S. cerevisiae deletion strains, locus YNL209W, strain ssb2, active compounds read low 1.01 | S. cerevisiae deletion strains, locus YNL233W, strain BNI4, active compounds read low 1 | S. cerevisiae deletion strains, locus YNL248C, strain rpa49, active compounds read low 0.91 | S. cerevisiae deletion strains, locus YNL250W, strain rad50, active compounds read low 1.01 | S. cerevisiae deletion strains, locus YNL271C, strain bni1, active compounds read low 1.02 | S. cerevisiae deletion strains, locus YNL298W, strain CLA4, active compounds read low 1.01 | S. cerevisiae deletion strains, locus YNL307C, strain MCK1, active compounds read low 1.02 | S. cerevisiae deletion strains, locus YNL322C, strain KRE1 (second series), active compounds read low 0.994 | S. cerevisiae deletion strains, locus YNL322C, strain KRE1, active compounds read low 1.01 | S. cerevisiae deletion strains, locus YNR049C, strain mso1, active compounds read low 0.996 | S. cerevisiae deletion strains, locus YNR052C, strain pop2, active compounds read low 1.01 | S. cerevisiae deletion strains, locus YOL006C, strain TOP1, active compounds read low 1.04 | S. cerevisiae deletion strains, locus YOL012C, strain htz1 0.941 | S. cerevisiae deletion strains, locus YOL147C, strain pex11, active compounds read low 1.01 | S. cerevisiae deletion strains, locus YOR001W, strain rrp6, active compounds read low 0.988 | S. cerevisiae deletion strains, locus YOR061W, strain CKA2, active compounds read low 1 | S. cerevisiae deletion strains, locus YOR069W, strain VPS5, active compounds read low 1.01 | S. cerevisiae deletion strains, locus YOR070C, strain gyp1, active compounds read low 1 | S. cerevisiae deletion strains, locus YOR080W, strain dia2, active compounds read low 1 | S. cerevisiae deletion strains, locus YOR083W, strain WHI5, active compounds read low 1 | S. cerevisiae deletion strains, locus YOR106W, strain vam3, active compounds read low 1.01 | S. cerevisiae deletion strains, locus YOR136W, strain idh2, active compounds read low 1.01 | S. cerevisiae deletion strains, locus YOR144C, strain elg1, active compounds read low 1.02 | S. cerevisiae deletion strains, locus YOR184W, strain ser1, active compounds read low 1.01 | S. cerevisiae deletion strains, locus YOR265W, strain rbl2, active compounds read low 1.02 | S. cerevisiae deletion strains, locus YOR270C, strain vph1, active compounds read low 1.01 | S. cerevisiae deletion strains, locus YOR290C, strain snf2, active compounds read low 0.998 | S. cerevisiae deletion strains, locus YOR316C, strain cot1, active compounds read low 1.01 | S. cerevisiae deletion strains, locus YPL051W, strain arl3, active compounds read low 1.03 | S. cerevisiae deletion strains, locus YPL055C, strain LGE1, active compounds read low 1.02 | S. cerevisiae deletion strains, locus YPL078C, strain atp4, active compounds read low 1.02 | S. cerevisiae deletion strains, locus YPL106C, strain sse1, active compounds read low 1.01 | S. cerevisiae deletion strains, locus YPL240C, strain hsp82, active compounds read low 1.01 | S. cerevisiae deletion strains, locus YPL241C, strain CIN2, active compounds read low 1.01 | S. cerevisiae deletion strains, locus YPR119W, strain clb2, active compounds read low 1.02 | S. cerevisiae deletion strains, locus YPR141C, strain kar3, active compounds read low 1.02 | S. cerevisiae deletion strains, locus YPR163C, strain tif3, active compounds read low 1.03 | S. cerevisiae deletion strains, locus YPR167C, strain met16, active compounds read low 1.01 | S. cerevisiae deletion strains, strain wtn01, active compounds read low 1.01 | S. cerevisiae strains, strain wild type, active compounds read low 1.01
